Results on seven sequences are retold here after paper PMC7862700, “An all-to-all approach to the identification of sequence-specific readers for epigenetic DNA modifications on cytosine”.

Holding throughout (assay): DAPPL (digital affinity profiling via proximity ligation, sequencing); 10 mM Tris-HCl pH 7.5, 50 mM NaCl, 1 mM DTT, 4% glycerol, room temperature, 30 min; GST-TFs on glutathione beads, 16-mer random dsDNA library, 0.1% formaldehyde crosslink after washing; high values mean tight binding
Settings in all cases: protein: recombinant; tags: N-terminal GST; dsDNA, one strand shown

One experiment addresses T1, ERF (Homo sapiens, UniProt P50548 1-548).
T1 sequence: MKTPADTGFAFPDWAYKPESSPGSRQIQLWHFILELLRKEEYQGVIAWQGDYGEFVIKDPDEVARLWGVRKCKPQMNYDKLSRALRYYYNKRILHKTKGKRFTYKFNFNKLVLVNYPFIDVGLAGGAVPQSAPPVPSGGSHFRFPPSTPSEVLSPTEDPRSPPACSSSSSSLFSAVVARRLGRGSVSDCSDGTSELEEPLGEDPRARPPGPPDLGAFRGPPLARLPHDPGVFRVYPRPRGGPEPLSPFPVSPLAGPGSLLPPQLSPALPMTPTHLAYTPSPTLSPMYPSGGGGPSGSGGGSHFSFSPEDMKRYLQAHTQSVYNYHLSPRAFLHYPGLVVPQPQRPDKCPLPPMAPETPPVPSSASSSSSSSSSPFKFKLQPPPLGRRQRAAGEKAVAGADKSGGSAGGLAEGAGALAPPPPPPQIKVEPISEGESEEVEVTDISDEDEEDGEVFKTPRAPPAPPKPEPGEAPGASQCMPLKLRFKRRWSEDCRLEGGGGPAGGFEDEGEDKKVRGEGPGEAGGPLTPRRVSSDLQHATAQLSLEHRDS
An outline of the steps: (§1)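 Human transcription factors carrying a GST fusion were produced in yeast, bound to glutathione beads, tagged with DNA barcodes and pooled together with a tag-only sample. Each pool was held with 200 nmole of a random double-stranded 16-mer DNA library in Tris/NaCl/DTT/glycerol buffer for 30 min at room temperature, then washed, crosslinked in 0.1% formaldehyde, proximity-ligated with BsaI/T4 ligase (1 h, 37 °C), PCR-amplified and sequenced on an Illumina NextSeq500. Binding signal is the read frequency of each hexamer for a given factor divided by its frequency in the tag-only sample.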

For a further experiment, the target named is T2, ETV3L (Homo sapiens, UniProt Q6ZN32 1-361).
T2 sequence: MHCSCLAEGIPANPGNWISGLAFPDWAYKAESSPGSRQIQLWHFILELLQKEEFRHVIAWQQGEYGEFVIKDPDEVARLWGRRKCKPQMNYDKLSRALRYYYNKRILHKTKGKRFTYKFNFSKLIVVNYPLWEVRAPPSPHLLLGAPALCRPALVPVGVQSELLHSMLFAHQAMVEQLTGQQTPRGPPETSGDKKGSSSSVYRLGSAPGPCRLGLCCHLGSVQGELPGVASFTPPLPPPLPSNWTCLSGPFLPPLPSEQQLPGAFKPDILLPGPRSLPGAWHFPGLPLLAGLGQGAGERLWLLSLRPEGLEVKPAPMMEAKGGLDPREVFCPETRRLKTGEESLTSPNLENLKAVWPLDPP
An outline of the steps:
as §1

The next experiment concerns the target T3, ETS2 (Homo sapiens, UniProt P15036 1-469).
T3 sequence: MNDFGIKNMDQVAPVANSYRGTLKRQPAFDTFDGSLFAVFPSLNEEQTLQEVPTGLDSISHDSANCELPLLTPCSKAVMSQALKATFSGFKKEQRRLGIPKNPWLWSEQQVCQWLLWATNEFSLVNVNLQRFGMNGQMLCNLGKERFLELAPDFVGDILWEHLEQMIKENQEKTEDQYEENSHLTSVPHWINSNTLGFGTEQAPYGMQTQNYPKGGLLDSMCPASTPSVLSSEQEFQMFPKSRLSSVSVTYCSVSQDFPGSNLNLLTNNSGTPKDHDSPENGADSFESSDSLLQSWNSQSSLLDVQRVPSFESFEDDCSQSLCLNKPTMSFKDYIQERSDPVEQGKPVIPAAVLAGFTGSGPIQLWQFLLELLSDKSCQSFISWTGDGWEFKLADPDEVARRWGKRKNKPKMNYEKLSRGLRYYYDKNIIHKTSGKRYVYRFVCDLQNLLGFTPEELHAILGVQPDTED
An outline of the steps: as §1

Another experiment deals with T4, SPDEF (Homo sapiens, UniProt O95238 1-335).
T4 sequence: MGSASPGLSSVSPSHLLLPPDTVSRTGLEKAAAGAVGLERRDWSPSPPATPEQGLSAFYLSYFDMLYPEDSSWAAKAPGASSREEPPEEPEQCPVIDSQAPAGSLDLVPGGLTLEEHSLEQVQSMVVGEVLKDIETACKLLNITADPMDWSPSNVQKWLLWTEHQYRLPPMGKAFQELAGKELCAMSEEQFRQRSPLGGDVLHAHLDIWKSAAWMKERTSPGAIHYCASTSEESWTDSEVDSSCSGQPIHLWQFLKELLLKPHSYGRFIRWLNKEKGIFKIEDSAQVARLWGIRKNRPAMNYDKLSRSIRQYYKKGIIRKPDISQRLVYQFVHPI
An outline of the steps: as §1

For a further experiment, the target named is T5, ETV7 (Homo sapiens, UniProt Q9Y603 1-341).
T5 sequence: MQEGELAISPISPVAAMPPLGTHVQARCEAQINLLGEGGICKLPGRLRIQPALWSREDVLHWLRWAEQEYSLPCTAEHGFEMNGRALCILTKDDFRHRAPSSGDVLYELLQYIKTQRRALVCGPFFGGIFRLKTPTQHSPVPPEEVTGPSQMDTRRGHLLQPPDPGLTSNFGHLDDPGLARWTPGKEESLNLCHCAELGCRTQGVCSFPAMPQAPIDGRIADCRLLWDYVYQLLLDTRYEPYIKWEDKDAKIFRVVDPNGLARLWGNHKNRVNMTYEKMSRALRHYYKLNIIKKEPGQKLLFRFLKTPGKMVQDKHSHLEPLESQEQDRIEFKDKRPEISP
The procedure, abridged:
as §1

The target in a further experiment is T6, ELF5 (Homo sapiens, UniProt Q9UKW6-2 1-255).
T6 sequence: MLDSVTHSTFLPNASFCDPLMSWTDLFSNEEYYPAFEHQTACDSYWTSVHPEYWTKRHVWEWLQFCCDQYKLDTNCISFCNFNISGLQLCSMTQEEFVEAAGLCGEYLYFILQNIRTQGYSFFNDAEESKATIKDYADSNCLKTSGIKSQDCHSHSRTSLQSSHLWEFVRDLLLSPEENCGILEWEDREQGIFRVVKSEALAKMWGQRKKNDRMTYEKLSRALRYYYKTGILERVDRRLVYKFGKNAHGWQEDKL
The procedure, abridged:
as §1

In the next experiment the target is T7, ETV3 (Homo sapiens, UniProt P41162-2 1-143).
T7 sequence: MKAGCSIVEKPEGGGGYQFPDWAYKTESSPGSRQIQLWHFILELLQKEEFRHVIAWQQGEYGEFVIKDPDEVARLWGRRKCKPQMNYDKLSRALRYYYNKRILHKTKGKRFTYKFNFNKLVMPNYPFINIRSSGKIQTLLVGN
The procedure, abridged:
as §1

For a further experiment, the target named is ETV6 (Homo sapiens, UniProt P41212 1-452). An outline of the steps: as §1
Sequence of ETV6 (P41212 whole entry): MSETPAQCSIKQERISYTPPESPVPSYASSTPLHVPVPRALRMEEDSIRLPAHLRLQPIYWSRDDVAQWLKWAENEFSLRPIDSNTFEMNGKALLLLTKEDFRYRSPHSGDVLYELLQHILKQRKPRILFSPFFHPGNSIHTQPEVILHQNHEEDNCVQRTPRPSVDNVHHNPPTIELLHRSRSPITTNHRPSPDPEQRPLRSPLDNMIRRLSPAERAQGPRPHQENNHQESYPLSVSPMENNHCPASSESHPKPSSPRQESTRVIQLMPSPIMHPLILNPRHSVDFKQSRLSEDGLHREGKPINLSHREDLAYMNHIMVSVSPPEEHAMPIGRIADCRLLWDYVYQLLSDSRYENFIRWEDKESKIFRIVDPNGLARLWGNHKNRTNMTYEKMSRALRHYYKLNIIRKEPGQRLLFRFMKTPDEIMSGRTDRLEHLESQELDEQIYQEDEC

CTCAGC: the binding signal with ERF was 1.1 fold enrichment (6-mer frequency, TF over GST control); with ETV3L it was 1.36 fold enrichment (6-mer frequency, TF over GST control); with ETS2, 1.22 fold enrichment (6-mer frequency, TF over GST control); with SPDEF, 1.15 fold enrichment (6-mer frequency, TF over GST control); with ETV7 it was 1.21 fold enrichment (6-mer frequency, TF over GST control); in the experiment with ELF5, 1.08 fold enrichment (6-mer frequency, TF over GST control). Also, the binding signal with ETV3 is 1.32 fold enrichment (6-mer frequency, TF over GST control); in the experiment with ETV6, 1.2 fold enrichment (6-mer frequency, TF over GST control).

For the sequence GTGCTC, the binding signal was 1.28 fold enrichment (6-mer frequency, TF over GST control) in the experiment with ERF; 1.19 fold enrichment (6-mer frequency, TF over GST control) in the experiment with ETV3L; 1.26 fold enrichment (6-mer frequency, TF over GST control) with ETS2; 1.05 fold enrichment (6-mer frequency, TF over GST control) with SPDEF; 1.25 fold enrichment (6-mer frequency, TF over GST control) with ETV7; 1.22 fold enrichment (6-mer frequency, TF over GST control) with ELF5. For the same sequence, the binding signal with ETV3 was 1.25 fold enrichment (6-mer frequency, TF over GST control); with ETV6, 1.32 fold enrichment (6-mer frequency, TF over GST control).

As for TATAAG, the binding signal with ERF is 1.2 fold enrichment (6-mer frequency, TF over GST control); in the experiment with ETV3L, 1.21 fold enrichment (6-mer frequency, TF over GST control); in the experiment with ETS2 it was 1.17 fold enrichment (6-mer frequency, TF over GST control); with SPDEF, 1.2 fold enrichment (6-mer frequency, TF over GST control); in the experiment with ETV7, 1.18 fold enrichment (6-mer frequency, TF over GST control); with ELF5 it was 1.16 fold enrichment (6-mer frequency, TF over GST control). Besides, the binding signal in the experiment with ETV3 is 1.15 fold enrichment (6-mer frequency, TF over GST control); with ETV6 it was 1.19 fold enrichment (6-mer frequency, TF over GST control).

Take AGCATT: the binding signal in the experiment with ERF was 1.04 fold enrichment (6-mer frequency, TF over GST control); with ETV3L, 1.06 fold enrichment (6-mer frequency, TF over GST control); in the experiment with ETS2 it was 1.11 fold enrichment (6-mer frequency, TF over GST control); with SPDEF, 1.02 fold enrichment (6-mer frequency, TF over GST control); with ETV7 it was 1.14 fold enrichment (6-mer frequency, TF over GST control); with ELF5 it was 1.1 fold enrichment (6-mer frequency, TF over GST control). The binding signal was 1.09 fold enrichment (6-mer frequency, TF over GST control) with ETV3 and 1.14 fold enrichment (6-mer frequency, TF over GST control) with ETV6.

As to ACCACT, the binding signal with ERF is 1.22 fold enrichment (6-mer frequency, TF over GST control); in the experiment with ETV3L, 1.36 fold enrichment (6-mer frequency, TF over GST control); in the experiment with ETS2 it was 1.29 fold enrichment (6-mer frequency, TF over GST control); with SPDEF, 1.25 fold enrichment (6-mer frequency, TF over GST control); in the experiment with ETV7, 1.24 fold enrichment (6-mer frequency, TF over GST control); with ELF5, 1.25 fold enrichment (6-mer frequency, TF over GST control). Moreover, the binding signal in the experiment with ETV3 was 1.24 fold enrichment (6-mer frequency, TF over GST control); with ETV6 it was 1.28 fold enrichment (6-mer frequency, TF over GST control).

On to GTAATT, for which the binding signal was 1.12 fold enrichment (6-mer frequency, TF over GST control) with ERF; 1.21 fold enrichment (6-mer frequency, TF over GST control) in the experiment with ETV3L; 1.28 fold enrichment (6-mer frequency, TF over GST control) with ETS2; 1.19 fold enrichment (6-mer frequency, TF over GST control) in the experiment with SPDEF; 1.3 fold enrichment (6-mer frequency, TF over GST control) with ETV7; 1.28 fold enrichment (6-mer frequency, TF over GST control) in the experiment with ELF5. The binding signal in the experiment with ETV3 is 1.18 fold enrichment (6-mer frequency, TF over GST control); with ETV6 it was 1.3 fold enrichment (6-mer frequency, TF over GST control).

Turning to GTATAC, the binding signal with ERF is 1.41 fold enrichment (6-mer frequency, TF over GST control); with ETV3L it was 1.16 fold enrichment (6-mer frequency, TF over GST control); in the experiment with ETS2, 1.32 fold enrichment (6-mer frequency, TF over GST control); in the experiment with SPDEF it was 1.3 fold enrichment (6-mer frequency, TF over GST control); with ETV7 it was 1.2 fold enrichment (6-mer frequency, TF over GST control); in the experiment with ELF5, 1.31 fold enrichment (6-mer frequency, TF over GST control). For the same sequence, the binding signal in the experiment with ETV3 is 1.23 fold enrichment (6-mer frequency, TF over GST control); with ETV6, 1.19 fold enrichment (6-mer frequency, TF over GST control).
